# High-throughput results: PubChem, National Center for Advancing Translational Sciences (NCATS)
# a7 integrin act – qHTS for Activators of Integrin-Mediated Alleviation for Muscular Dystrophy. alpha7betagal myoblasts, beta-gal FDG fluorescence, 48 h. Potency, µM (top dose mostly 38.3 µM), inactives show at the highest dose activation, usual class: activators. actives 0.064% (n = 350,000). AID 624291, 2012;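 note: 100% = response of the positive control SU9516; nearly all actives have a fitted effect of over 60% in size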
#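 alpha7betagal+/- myoblasts (passage 13, 250/well) treated 48 h at 37C with compounds at 1:260 dilution of DMSO stock. Lysed, then beta-galactosidase activity read as FDG fluorescence (ex 480/em 540) after 30 min, with pre-read for autofluorescence.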
# Eya2 inh – qHTS Assay for Inhibitors of the Phosphatase Activity of Eya2; Protein phosphatase EYA2 (Homo sapiens), O00167; actives 0.006% (n = 330,000); Potency, µM (series often up to 76.9 µM), without a hit: top-dose activity, negative = inhibition, usual class: inhibitors; AID 488837, 2010; recombinant Eya2, OMFP fluorescence dephosphorylation (OMFP is methylfluorescein phosphate); note: % is set by controls: 0 for no effect and ±100 for the full control effect
#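 Eya2 (0.2 uM) preincubated 10 min at ambient with compound, then OMFP substrate added at 50 uM; 10 min reaction in 50 mM HEPES pH 7.5, 50 mM NaCl, 5 uM MgCl2, 0.05% BSA, 1 mM DTT. Fluorescence read at Ex 485/Em 525 nm.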
# USP2a inh – qHTS Assay for Inhibitors of Ubiquitin-specific Protease USP2a Using CHOP2 as the Reporter. USP2 core, Ub-CHOP2 coupled fluorogenic reporter, 485/531. Ubiquitin carboxyl-terminal hydrolase 2 (Homo sapiens), O75604. Potency, µM (titrated, usually from 38.3 µM), for the others: top-dose activity change, negative = inhibition, actives largely listed as inhibitors. actives 0.01% (n = 330,000);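 note: plate controls were DMSO wells for no effect and full inhibition by NEM control for full effect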
# Target sequence (O75604 whole entry, looked up): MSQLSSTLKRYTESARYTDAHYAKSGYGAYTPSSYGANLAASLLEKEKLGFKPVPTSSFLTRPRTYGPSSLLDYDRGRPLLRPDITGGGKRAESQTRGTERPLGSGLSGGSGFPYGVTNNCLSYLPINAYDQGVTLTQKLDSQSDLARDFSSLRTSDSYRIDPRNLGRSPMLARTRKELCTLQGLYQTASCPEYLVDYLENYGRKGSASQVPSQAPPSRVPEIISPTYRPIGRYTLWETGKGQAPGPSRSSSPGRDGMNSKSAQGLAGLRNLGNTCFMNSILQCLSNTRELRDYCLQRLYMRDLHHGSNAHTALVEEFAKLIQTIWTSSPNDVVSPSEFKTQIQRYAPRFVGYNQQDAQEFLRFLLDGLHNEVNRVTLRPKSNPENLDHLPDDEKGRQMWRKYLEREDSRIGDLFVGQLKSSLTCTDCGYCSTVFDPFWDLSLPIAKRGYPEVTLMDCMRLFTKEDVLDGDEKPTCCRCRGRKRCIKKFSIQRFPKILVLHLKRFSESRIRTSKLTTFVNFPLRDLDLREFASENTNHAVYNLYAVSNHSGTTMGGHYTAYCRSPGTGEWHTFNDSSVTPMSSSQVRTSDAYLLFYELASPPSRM
#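 USP2 core (10nM final) preincubated 30min RT with compound in 20mM Tris-HCl pH 8.0, 2mM CaCl2, 2mM beta-mercaptoethanol, 0.05% CHAPS; 25nM Ub-CHOP2 plus 25nM reporter substrate added, fluorescence (Ex485/Em531) read after 60min.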
# ClpP mod – qHTS Assay for Activators of ClpP; ATP-dependent Clp protease proteolytic subunit (Bacillus subtilis (strain 168)), P80244; purified B. subtilis ClpP, FRET peptide cleavage, 20 min; Potency, µM (titrated, usually from 57.5 µM), without a hit: at the top dose activity change, negative = active; actives 1.9% (n = 340,000); active = well fitted falling curve with a large enough effect; inconclusive = small, poorly fitted or top-dose-only effect; inactive = no such curve, though single readings can be large or run the other way; note: the source files actives as falling curves though it sought activators and does not explain the sign; nearly all actives have a fitted effect of over 65% in size
# Target sequence (P80244 whole entry, looked up): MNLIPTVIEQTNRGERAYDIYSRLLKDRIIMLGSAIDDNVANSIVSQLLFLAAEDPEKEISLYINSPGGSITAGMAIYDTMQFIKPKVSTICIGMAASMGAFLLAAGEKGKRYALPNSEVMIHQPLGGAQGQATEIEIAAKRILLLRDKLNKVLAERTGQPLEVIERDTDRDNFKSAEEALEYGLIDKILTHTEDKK
#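 FRET quenching reversal measured ClpP activation: 10 microg/mL B. subtilis ClpP at pH 8 with the FRET-FV decapeptide, read at 430 nm after 320 nm excitation. The 20-min minus 0-min signal was scaled between DMSO/no-enzyme wells and ADEP (5.8 microM final).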
# MmCpn inh – Inhibitors of TCP-1 ring complex (TRiC) of Methanococcus maripaludis (MmCpn): qHTS | Chaperonin Mm-Cpn (Methanococcus maripaludis) | purified Mm-Cpn ATPase, ADP Transcreener TR-FRET | Potency, µM (highest dose often 76.9 µM), for the others: at the highest dose activity, negative = inhibition, actives largely listed as inhibitors | actives 0.031% (n = 330,000) | AID 504842, 2011; note: % is set by controls: 0 for no effect and ±100 for the full control effect; nearly all actives have a fitted effect of over 80% in size
#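 ATPase read-out: TR-FRET ADP immunoassay (anti-ADP Eu cryptate vs ADP-d2), ex 320 nm, em 590/665 nm; signal drops as ADP forms. Enzyme 25 nM, ATP 10 uM, 30 min at 37°C after 10 min compound preincubation.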
# p53 reactivation – qHTS assay for re-activators of p53 using a Luc reporter | H1299 p53-A138V BP100-luciferase reporter, luminescence, 24 h | Potency, µM (highest dose often 92.2 µM), for inactives: top-dose activity change, positive = activation, most hits filed as activators | actives 0.063% (n = 320,000); note: % of control where 0% means no effect; nearly all actives have a fitted effect of over 45% in size
#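 p53-null H1299 cells stably carrying temperature-sensitive p53-A138V and a BP100-luciferase reporter were pinned with compounds (4-point, 1:5 series) and held 24 hrs at 37 deg C. Luminescence was read 10 min after detection reagent.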
# The depositor's hits bear a star; u = inconclusive; x = no result given; [ ] = another dose, or the depositor's remark. Many of the other results were omitted from the sample, so hits are more common in it than they were. Unless noted, calls come from the whole dose curve; as a rule, active = well fitted curve in the direction sought with a large enough effect; inconclusive = small, poorly fitted or top-dose-only effect, or another doubt; inactive = no such curve, though single readings can be large; an effect the other way counts as inactive or inconclusive. Potency is the fitted concentration of half-maximal effect.
SMILES,a7 integrin act,Eya2 inh,USP2a inh,ClpP mod,MmCpn inh,p53 reactivation
Cc1ccc(NC(=O)c2ccccc2F)nc1,26.4%,-2.7%,5.3%,15.8µM*,-6.1%,15.3%
COc1ccc(NS(=O)(=O)c2cc(NC(=O)c3cncc(Br)c3)ccc2OC)cc1,12.8%,-1.8%,11.2%,28.2µM*,0.4%,-8.1%
Cc1ccc(S(=O)(=O)N(CC(=O)N/N=C/c2cccc3c2OCCO3)c2ccccc2F)cc1,0.0%,-14.2%,-0.9%,22.4µM*,2.0%,-0.7%
COc1ccc(-c2noc(CC(=O)N(C)c3cccc(C)c3)n2)cc1,x,x,x,-0.3%,x,x
COc1ccc(CNC(=O)c2cccc(-c3ccc(C)c4ccccc34)n2)cc1,-24.5%,3.5%,-1.6%,25.1µM*,-9.1%,-0.6%
COc1cc2[nH]c(=O)n(CCCC(=O)NC3CCCCC3)c(=O)c2cc1OC,-12.1%,-3.7%,3.6%,1.4%,-0.8%,0.3%
Nc1cc(N)[nH]c(=S)n1,x,x,x,0.4%,x,x
CCN(C(=O)Cc1ccccc1OC)c1nnc(-c2ccncc2)s1,-17.7%,-11.0%,4.5%,-4.4%,-2.8%,-5.0%
COc1ccc(-n2nc3cc(C)c(NC(=S)NC(=O)c4ccccc4C)cc3n2)cc1,7.6%[7.66 µM],2.6%,5.8%,216.5%,-12.1%,u
CCCc1nc(SCc2cc(=O)c3ccc(C)c(C)c3[nH]2)n[nH]1,x,x,x,-2.3%,x,x
Cc1ccc(-c2nn(-c3ccccc3)cc2CO)o1,1.8%,0.8%,1.7%,31.6µM*,1.3%,u
CCOC(=O)Cc1c(C)nc2c(-c3ccccc3)c[nH]n2c1=O,27.4%,1.1%,1.5%,15.8µM*,-4.4%,-12.2%
Cc1ccc(-n2nc3c(c2NC(=O)c2ccc(F)c(F)c2)CS(=O)(=O)C3)cc1,-0.6%,-0.1%,2.0%,28.2µM*,1.0%,-8.6%
Cc1cccc(-n2c(O)c(C=Nc3ccc(O)cc3)c3ccccc3c2=O)n1,-7.6%,0.6%,5.6%,7.08µM*,0.1%,-17.6%
CN1CCC(=NNC(=O)C(=O)NC2CCCC2)CC1,10.7%,-20.3%,1.2%,31.6µM*,2.0%,2.1%
O=c1c(Cc2c(F)cccc2Cl)c(O)ccn1Cc1ccc2c(c1)OCO2,5.9%,-4.5%,2.2%,0.4%,-1.6%,-2.9%
COCC(=O)n1nc(-c2ccccc2)nc1NCc1ccccc1,10.4%,2.7%,-1.0%,x,1.6%,-7.8%
Cc1c(-c2ccc(Br)cc2)nc2ccccn12,11.4%,-0.8%,0.5%,25.1µM*,2.2%,u
CN(C)c1ccc(NC(=O)CCSc2nc(-c3ccco3)cc(C(F)(F)F)n2)cc1,x,x,x,1.5%,x,x
N#CC(=Cc1ccccn1)c1nc(-c2ccc(Cl)cc2)cs1,8.6%,x,x,25.1µM*,x,x
CC1(C)Cc2c(C#N)c(NC3CCCCC3)nc(-c3ccco3)c2CO1,x,-30.6%,-2.9%,x,-4.0%,6.1%
O=Cc1ccc(C(=O)OCC(=O)N2CCCC2)cc1,2.51µM*,-10.3%,4.0%,0.5%,0.5%,7.2%
COc1cc(NC(C)=O)c2ncccc2c1NC(C)=O,-9.9%,u,3.1%,-6.1%,0.3%,-0.1%
CCOc1ccccc1NC(=O)N(Cc1ccc(C)o1)C1CCN(C(C)=O)CC1,x,x,x,0.4%,x,x
Cc1ccc(NC(=O)c2cc3c([nH]c2=O)CC(c2ccccc2)CC3=O)cc1 (centres undefined),x,x,x,4.3%,x,x
SMILES,a7 integrin act,Eya2 inh,USP2a inh,ClpP mod,MmCpn inh,p53 reactivation
O=C(Nc1ccccc1)Nc1cccc2ccccc12,-20.6%,-18.7%,-1.8%,x,-3.5%,9.7%
COc1ccc(C2N=C(Nc3nc4ccccc4o3)NC3=C2C(=O)CC(C)(C)C3)cc1 (centres undefined),x,x,x,3.8%,x,x
Cc1ccc(S(=O)(=O)N(C)c2ccc(C(=O)Nc3ccccc3C(=O)N3CCOCC3)cc2)cc1,-26.8%,10.0%,5.4%,17.8µM*,-0.4%,-5.3%
O=C1CC(C(=O)Nc2ccccc2)C2(CCCCC2)O1 (centres undefined),-5.6%,11.4%,-0.1%,0.9%,0.1%,1.1%
N#Cc1c(N)sc2c1CCN(CCc1ccccc1)C2,18.8%,-17.2%,0.1%,22.4µM*,-1.6%,-3.2%
O=C(O)CSc1nc2ccc(Br)cc2[nH]1,0.0%,x,x,x,x,x
CC1CN(C(=O)N2CCC(C(=O)NCc3ccccc3F)CC2)c2cc(Cl)ccc2O1 (centres undefined),x,x,x,1.3%,x,x
CCCCn1nnc(NC(=O)c2ccc(-c3cccc(Cl)c3)o2)n1,-4.1%,-20.8%,-6.0%,31.6µM*,-2.5%,12.2%
Nc1ccc(-c2nc3ccc(-c4nc5ccccc5o4)cc3[nH]2)cc1,-24.1%,13.9%,-1.8%,32.1%,-2.0%,0.5%
COc1cc2[nH]c(=O)n(CCCCCC(=O)NCCCN3CCC(C)CC3)c(=O)c2cc1OC,-0.8%,-1.7%,1.3%,15.8µM*,0.4%,-6.9%
c1ccc(-c2nc3c(ccc4ccccc43)[nH]2)nc1,21.2%,-16.5%,0.1%,28.2µM*,-2.6%,u
CCOC(=O)Cc1c(C)nc2c(-c3ccccc3)c(C)[nH]n2c1=O,-18.1%,0.1%,-3.0%,28.2µM*,0.0%,-5.3%
Cc1cccc(NC(=O)Cn2c(=O)n(CC3CCC(C(=O)NCCc4ccccc4)CC3)c(=O)c3ccccc32)c1 (centres undefined),x,x,x,-5.9%,x,x
CCOC(=O)C1(Cc2cccc(Cl)c2)CCCN(C(=O)c2cn[nH]c2)C1 (centres undefined),-45.8%,-9.5%,-7.7%,-2.9%,1.9%,2.0%
CC(C)(C)NC(=O)CN(C(=O)C1(C)CC(=O)N=C2C=CC=CN21)C1CCCC1 (centres undefined),7.2%,15.8%,5.7%,u,-3.1%,19.2%
COc1cc2[nH]c(=O)n(CCCCCC(=O)NCCCN3CCCC3=O)c(=O)c2cc1OC,-4.0%,-4.8%,-6.3%,28.2µM*,0.5%,5.0%
CN(C)S(=O)(=O)c1cccc(-c2cn3ccccc3n2)c1,21.2%,-9.6%,2.2%,u,-2.9%,7.9%
COc1ccc(CNC(=O)Cn2c(=O)nc(-c3ccccc3F)c3cc(Cl)ccc32)cc1,x,x,x,-8.2%,x,x
O=C(CSc1nc(-c2ccccc2)c(-c2ccccc2)[nH]1)Nc1ccc2c(c1)OCO2,6.8%,-15.0%,5.4%,25.1µM*,1.8%,-3.3%
COc1cc2[nH]c(=O)n(CCC(=O)NCCC(C)C)c(=O)c2cc1OC,-21.6%,-1.6%,-7.8%,20µM*,-3.3%,-0.9%
O=C(OCC(=O)N1CCCc2ccccc21)c1ccccc1NCCO,-11.2%,-0.8%,-1.3%,31.6µM*,-7.3%,-2.6%
